Laboratory results from PubChem BioAssay AID1671190 (National Center for Advancing Translational Sciences (NCATS), 2021).
Hit rate of the full screen: of about 580,000 compounds, about 6,100 (1.1%) were called active. About 15% were inconclusive and are not listed. For the sample, actives were picked, then their nearest neighbours and some compounds at random. Values without a mark were called inactive. Calls follow the shape of the dose curve; as a rule, active = well fitted inhibition curve with a large enough effect; inconclusive = small, poorly fitted or top-dose-only effect, or another doubt; inactive = no such curve, though single readings can be large or run the other way.

target: Polyunsaturated fatty acid lipoxygenase ALOX12 (Homo sapiens) (UniProt P18054); test: Primary qHTS assay for inhibitors of human arachidonate 12S-lipoxygenase (ALOX12): Round 2; conditions: purified 12hLO, xylenol orange hydroperoxide absorbance; series mostly up to 108 µM; activity change, negative = inhibition: at the top concentration
In short: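 Hydroperoxide product was detected by ferrous iron/xylenol orange as the 573 to 405 nm absorbance ratio. Arachidonic acid at 40 uM (final) was turned over for 30 min at room temperature by 150 nM human 12hLO, pH 7.0 Hepes buffer, after 15 min compound preincubation.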
% is scaled to controls: 0 for no effect and ±100 for the full control effect; potency is read from the fitted curve at half-maximal effect.

Chain of Polyunsaturated fatty acid lipoxygenase ALOX12 (Homo sapiens) (P18054 whole entry, looked up): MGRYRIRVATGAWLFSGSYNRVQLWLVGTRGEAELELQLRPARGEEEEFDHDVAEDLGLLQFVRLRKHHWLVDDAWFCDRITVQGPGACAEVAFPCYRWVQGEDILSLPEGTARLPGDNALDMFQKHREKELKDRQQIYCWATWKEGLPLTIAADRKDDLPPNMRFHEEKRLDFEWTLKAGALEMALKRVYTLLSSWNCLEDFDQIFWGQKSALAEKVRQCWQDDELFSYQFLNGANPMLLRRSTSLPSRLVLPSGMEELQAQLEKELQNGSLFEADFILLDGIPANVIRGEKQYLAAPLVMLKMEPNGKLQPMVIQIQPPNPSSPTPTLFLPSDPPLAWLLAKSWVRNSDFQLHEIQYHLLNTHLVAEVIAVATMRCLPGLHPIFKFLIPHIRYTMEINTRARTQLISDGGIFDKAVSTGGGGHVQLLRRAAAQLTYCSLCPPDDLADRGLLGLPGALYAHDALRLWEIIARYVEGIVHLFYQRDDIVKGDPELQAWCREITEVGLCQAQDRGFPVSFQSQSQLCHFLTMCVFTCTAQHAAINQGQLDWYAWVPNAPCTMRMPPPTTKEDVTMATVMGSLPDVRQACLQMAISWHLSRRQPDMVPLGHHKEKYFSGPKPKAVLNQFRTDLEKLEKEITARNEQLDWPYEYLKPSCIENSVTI

Structure (SMILES) | activity change, negative = inhibition | Potency
O=C(COC(=O)CNC(=O)C1CCCCC1)NCc1ccccc1 | 0% | 
CCNC(=O)CN(c1ccc(C)cc1)S(=O)(=O)c1ccc(SC)cc1 | -25.5% | 
CC(C)CNc1nc(-c2ccc3c(c2)CCCN3S(C)(=O)=O)cs1 |  | 14.1 µM (active)
Cc1cc2nc(-c3ccc(NC(=O)c4cc5ccccc5o4)cc3)oc2cc1C | -10.3% | 
Cc1ccccc1/C=C/C(=O)NC(C)CO (configuration not stated) | 31.2% | 
O=C(CSc1ncnc2sc3c(c12)CCCC3)Nc1ccc(F)cc1 | -0.335% | 
O=C(NCc1ccccn1)C1CCN(C(=O)c2ccc(C(F)(F)F)cc2)CC1 | -3.02% | 
Cc1onc(-c2ccc(F)cc2F)c1C(=O)Nc1cccc(C(F)(F)F)c1 | -19% | 
C/C(=N\NC(=S)NCc1ccccc1)C1CCCCC1 |  | 39.8 µM (active)
COc1cc(NS(=O)(=O)c2ccc(N/C=C(\C=O)c3nc4cc(Cl)ccc4o3)cc2)nc(OC)n1 |  | 22.4 µM (active)
O=C(NNC(=S)NC1CC2CCC1C2)c1ccc(Cl)cc1 (configuration not stated) | 0% | 
Oc1ccccc1C1=NN(c2ccccc2)C(c2ccccc2)C1 (configuration not stated) |  | 15.8 µM (active)
CCOc1ccccc1N1CCN(c2nc(-c3cccnc3)nc3ccccc23)CC1 | 3.11% | 
N#Cc1ccccc1CN1C(=O)S/C(=C/c2cccn2-c2cccc(C(=O)O)c2)C1=O | 29.1% | 
N#C/C(=C/NC(=O)c1ccccc1)C(=O)N1CCOCC1 | 1.49% | 
O=C(CCN1CCCCC1)Nc1ccc(F)c(F)c1 | 4.59% | 
CCOc1ccc(C(=O)N2CCC(c3n[nH]c(=O)n3-c3ccccc3)CC2)cc1OCC | 25.8% | 
Cc1ccc(C(=O)Nc2cc3c(cc2N2CCCC2)n(C)c(=O)c(=O)n3C)cc1 | 12.9% | 
COc1ccc(-c2c(C)c3ccc(O)c(CN4CCCC4)c3oc2=O)cc1OC | -10.4% | 
CCCCCCc1cc2c3c(c(=O)oc2cc1OCC(=O)C(C)(C)C)CCCC3 | 22.2% | 
N#Cc1c(-c2ccc(F)cc2)cc(C2CC2)nc1SCC(=O)c1cccs1 | -10.2% | 
Cc1ccc(NC(=O)CN(C)C(=O)c2nn(-c3ccccc3)c3c2CCC3)cc1 | 20.1% | 
Cc1[nH]n(C(N)=S)c(=O)c1N=Nc1ccc(Cl)cc1Cl | -80.5% | 
COc1ccc(C(O)(C2CCCCC2)C(CN2CCCC2)c2ccccc2)cc1 (configuration not stated) | 0% | 
Cc1cnc(CNc2cc(-c3c(C)noc3C)ncn2)cn1 | -20.8% | 
COc1ccc(NC(=O)[C@@H]2C[C@@H](c3ccc(F)cc3)N(CCOc3ccccc3)C2)cn1 |  | 31.6 µM (active)

Structure (SMILES) | activity change, negative = inhibition | Potency
N#Cc1c(-c2cccs2)nc(SCC(=O)c2ccc(Br)cc2)[nH]c1=O |  | 7.08 µM (active)
COc1cccc(/C=C2\Oc3cc(OS(=O)(=O)c4ccc(C)cc4)ccc3C2=O)c1OC | 1.7% | 
Cc1ccc(C(=O)Nc2cnc3ccccc3c2)cc1[N+](=O)[O-] | 12.7% | 
CCOC(=O)c1ccc(NC(=O)c2c(NCc3cccs3)sc3c2CCCC3)cc1 | -28.7% | 
Cc1ccc(C)c(OCc2ccc(-c3nc(C#N)c(NC(C)C)o3)o2)c1 | -14.7% | 
COc1ccc(C(C#N)=C2C=CC(=NO)c3ccccc32)cc1 |  | 39.8 µM (active)
CO[C@H]1C(=O)N(C(C)C)[C@H]1C1CCN(C(=O)Nc2ccc(C)c(C)c2)CC1 | 12.5% | 
CC1CCN(S(=O)(=O)c2ccc3c(ccc(=O)n3CC(=O)NCc3ccccn3)c2)CC1 | 18.9% | 
CC(C(=O)NC(=O)NC1CCCCC1)n1cnc2c1c(=O)n(C)c(=O)n2C (configuration not stated) | -6.16% | 
COc1cccc(C(=O)N2CCc3nc(C4CC4)nc(-c4ccc(Cl)cc4)c3C2)c1 |  | 10 µM (active)
COC(=O)c1sc(=S)n(-c2ccccc2)c1N |  | 44.7 µM (active)
COC(=O)c1ccc2nc(-c3cccc(Br)c3)c(Cc3ccc(OC)cc3C)n2c1 |  | 7.94 µM (active)
Cc1ccc(N2C(=O)C3N=NN(CC(=O)N4N=C(c5cccc6ccccc56)CC4c4ccccc4)C3C2=O)cc1 (configuration not stated) | 0% | 
O=C(CN1c2ccccc2S(=O)(=O)c2ccccc21)Nc1cccc(C(F)(F)F)c1 | -26.5% | 
COc1ccccc1-c1nc(N2CCN(C)CC2)c2ccccc2n1 |  | 28.2 µM (active)
CCCOc1c(OC)cccc1C1CC(=O)Nc2c1c(C)nn2-c1ccc(OC)nn1 (configuration not stated) | -23.2% | 
CCCCn1nc(C(=O)Nc2cc(Cl)ccc2C)c2ccccc2c1=O | 3.35% | 
CCN(CC)c1nc2ccccc2nc1C(=O)Nc1cc(OC)ccc1OC | 2.3% | 
CC(C)C(=O)NC(NC(=S)Nc1ccccc1)C(Cl)(Cl)Cl (configuration not stated) | -14.2% | 
CCC1(C)Cc2c(sc3[nH]c(=S)n(Cc4ccccc4)c(=O)c23)CO1 (configuration not stated) |  | 28.2 µM (active)
N#Cc1ccccc1COC(=O)c1ccc(Br)cc1 | -29.1% | 
Cc1nn2c(c1-c1ccccc1-c1ccccc1)N(C(=O)CN1CCOCC1)CCC2 | -29.2% [at 176 µM] | 
Cc1nc2sccn2c(=O)c1S(=O)(=O)NCCc1ccccc1 | 28.5% | 
CN(CCOc1ccccc1)C(=O)c1cc(-c2ccco2)nc2ccccc12 |  | 31.6 µM (active)
CC(C)c1ccc(/C=N/NC(=O)c2cc(C3CC3)nc3ccccc23)cc1 | -1.68% | 
Cc1cccc(-n2nc(-c3c(C)nc4scc(CC(=O)NCCC(C)C)n4c3=O)cc2C)c1C | 72.6% | 
